From PubChem BioAssay (NCATS)
Records with an inconclusive call do not appear. Active and inactive are the calls of the source. Unless noted, calls follow the shape of the dose curve; as a rule, active = well fitted curve in the direction sought with a large enough effect; inconclusive = small, poorly fitted or top-dose-only effect, or another doubt; inactive = no such curve, though single readings can be large; an effect the other way counts as inactive or inconclusive.

What was measured:
[1] = target: Estrogen receptor (Homo sapiens) (UniProt P03372); assay: qHTS assay for small molecule antagonists of estrogen receptor alpha signaling (AID 588513; active = well fitted curve in the direction sought with a large enough effect in the signal ratio, with a control signal flat, not every such curve was filed as active; the % refers to the signal ratio; also: % is scaled to controls: 0 for no effect and ±100 for the full control effect)
Sequence of Estrogen receptor (Homo sapiens) (P03372 whole entry, looked up): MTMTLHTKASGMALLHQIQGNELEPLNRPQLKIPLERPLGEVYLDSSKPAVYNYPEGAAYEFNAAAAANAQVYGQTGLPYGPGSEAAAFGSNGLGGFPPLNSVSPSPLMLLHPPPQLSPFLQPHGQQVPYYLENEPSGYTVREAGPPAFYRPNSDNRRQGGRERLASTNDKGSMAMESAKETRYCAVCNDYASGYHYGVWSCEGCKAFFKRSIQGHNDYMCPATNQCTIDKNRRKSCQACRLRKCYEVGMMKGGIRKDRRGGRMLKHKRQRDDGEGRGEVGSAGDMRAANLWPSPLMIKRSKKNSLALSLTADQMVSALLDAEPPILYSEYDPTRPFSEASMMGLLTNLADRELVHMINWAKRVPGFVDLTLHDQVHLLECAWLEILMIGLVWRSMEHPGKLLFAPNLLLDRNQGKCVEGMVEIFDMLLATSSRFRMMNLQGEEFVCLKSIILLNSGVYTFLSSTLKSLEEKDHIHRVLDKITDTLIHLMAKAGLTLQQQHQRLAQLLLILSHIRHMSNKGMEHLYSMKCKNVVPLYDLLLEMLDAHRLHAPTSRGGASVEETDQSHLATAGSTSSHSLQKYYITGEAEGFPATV
How it was run: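 ER-alpha-UAS-bla GripTite HEK 293 cells in 2% charcoal/dextran-treated FBS medium; compounds titrated (1:2, duplicate), then stimulated with 0.5 nM 17-beta-estradiol for 18 h at 37C. CCF4 beta-lactamase fluorescence; Hill-fit IC50 and efficacy.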

[2] = target: Estrogen receptor (Homo sapiens) (UniProt P03372); assay: qHTS assay for small molecule agonists of estrogen receptor alpha signaling (AID 588514; calls by dose curve;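 also: 0% = vehicle only and 100% = reference agonist; nearly all actives have a fitted effect of over 70% in size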)
How it was run: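 Fluorescence from CCF4 cleavage reports ER-alpha-driven beta-lactamase expression in HEK 293 cells treated 18 hrs at 37 C. Data normalized to 17-beta-estradiol (20 nM) and DMSO, fitted to Hill equation.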

[3] = target: Bile acid receptor (Homo sapiens) (UniProt Q96RI1); assay: qHTS assay for small molecule antagonists of farnesoid X receptor signaling (AID 588526; calls by dose curve; also: % is scaled to controls: 0 for no effect and ±100 for the full control effect)
Sequence of Bile acid receptor (Homo sapiens) (Q96RI1 whole entry, looked up): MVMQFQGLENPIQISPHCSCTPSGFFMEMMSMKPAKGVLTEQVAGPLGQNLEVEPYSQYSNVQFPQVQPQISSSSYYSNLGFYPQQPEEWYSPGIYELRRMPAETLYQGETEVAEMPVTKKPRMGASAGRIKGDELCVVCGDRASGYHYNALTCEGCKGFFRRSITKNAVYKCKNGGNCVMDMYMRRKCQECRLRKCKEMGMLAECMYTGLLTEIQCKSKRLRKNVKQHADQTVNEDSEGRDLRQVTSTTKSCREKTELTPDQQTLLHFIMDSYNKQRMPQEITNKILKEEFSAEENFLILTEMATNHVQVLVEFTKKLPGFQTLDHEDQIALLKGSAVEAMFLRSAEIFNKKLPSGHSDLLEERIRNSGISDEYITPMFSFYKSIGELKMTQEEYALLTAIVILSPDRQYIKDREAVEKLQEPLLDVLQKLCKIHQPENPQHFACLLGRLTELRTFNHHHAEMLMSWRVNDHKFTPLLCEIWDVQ
How it was run: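 Beta-lactamase reporter antagonist mode: HEK293T FXR-UAS-bla cells, titrated compound, CDCA stimulation, 16 h 37 C, CCF4 dye 2 h RT. Data normalized to CDCA 50 uM and DMSO; Hill-fit IC50.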

[4] = qHTS assay for small molecule antagonists of peroxisome proliferator-activated receptor delta signaling (AID 588535; active = well fitted inhibition curve with a large enough effect in the signal ratio, with a control signal flat, not every such curve was filed as active; the % refers to the signal ratio;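 as to max response: cells co-treated with a PPAR-delta agonist as stimulator during compound exposure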); conditions: HEK293T PPARd-UAS-bla, beta-lactamase FRET ratio, 18 h; 460 nm channel
How it was run: (§1)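 Antagonist-mode qHTS using GeneBLAzer PPAR-delta-UAS-bla HEK293T cells; compound exposure 18 hrs at 37 C over a titration. Ratiometric CCF4 fluorescence at 460/530 nm; concentration-response points fitted to the Hill equation.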

[5] = target: Peroxisome proliferator-activated receptor delta (Homo sapiens) (UniProt Q03181); assay: as above
Sequence of Peroxisome proliferator-activated receptor delta (Homo sapiens) (Q03181 whole entry, looked up): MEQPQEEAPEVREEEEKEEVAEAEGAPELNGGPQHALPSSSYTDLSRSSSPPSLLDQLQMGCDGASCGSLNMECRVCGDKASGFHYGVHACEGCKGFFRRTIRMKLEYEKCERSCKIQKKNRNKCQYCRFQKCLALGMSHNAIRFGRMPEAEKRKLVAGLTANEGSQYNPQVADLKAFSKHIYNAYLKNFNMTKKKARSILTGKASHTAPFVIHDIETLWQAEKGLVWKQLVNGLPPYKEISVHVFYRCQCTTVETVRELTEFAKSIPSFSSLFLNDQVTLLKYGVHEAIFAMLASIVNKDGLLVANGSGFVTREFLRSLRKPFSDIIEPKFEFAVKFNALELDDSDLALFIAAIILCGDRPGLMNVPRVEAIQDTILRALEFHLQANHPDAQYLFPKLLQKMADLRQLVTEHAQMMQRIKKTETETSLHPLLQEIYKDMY
How it was run: as §1

[6] = target: Vitamin D3 receptor (Homo sapiens) (UniProt P11473); assay: qHTS assay for small molecule antagonists of vitamin D receptor signaling (AID 588541; calls by dose curve;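 also: receptor activated by calcitriol during compound treatment; series mostly up to about 77 µM; % is scaled to controls: 0 for no effect and ±100 for the full control effect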)
Sequence of Vitamin D3 receptor (Homo sapiens) (P11473 whole entry, looked up): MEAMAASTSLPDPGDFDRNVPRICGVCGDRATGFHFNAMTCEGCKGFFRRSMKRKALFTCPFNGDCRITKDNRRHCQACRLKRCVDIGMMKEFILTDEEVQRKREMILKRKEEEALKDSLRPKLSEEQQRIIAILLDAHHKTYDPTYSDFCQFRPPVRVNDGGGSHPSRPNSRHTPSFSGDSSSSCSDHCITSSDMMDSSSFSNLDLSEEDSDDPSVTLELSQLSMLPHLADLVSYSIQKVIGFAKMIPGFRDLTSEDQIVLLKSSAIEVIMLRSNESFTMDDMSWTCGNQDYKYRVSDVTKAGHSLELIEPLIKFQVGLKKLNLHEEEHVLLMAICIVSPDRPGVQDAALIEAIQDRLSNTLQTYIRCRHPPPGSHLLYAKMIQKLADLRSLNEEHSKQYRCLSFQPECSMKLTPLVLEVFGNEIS
How it was run: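 Antagonist-mode beta-lactamase reporter assay: HEK293T VDR-UAS-bla cells were exposed to titrated compound alongside 1-alpha,25-dihydroxyvitamin D3 at 3 nM final for 16 h. Values were normalized to the 50 nM agonist control and DMSO basal, with IC50 and efficacy from Hill equation fits.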

[7] = target: Vitamin D3 receptor (Homo sapiens) (UniProt P11473); assay: qHTS assay for small molecule agonists of vitamin D receptor signaling (AID 588543; calls by dose curve;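 also: 0% = DMSO basal and 100% = reference agonist control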)
How it was run: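 VDR-UAS-bla HEK293T cells, 2000/well, 2% charcoal-stripped FBS; compound titration 16 h at 37 C; CCF4 beta-lactamase ratio read. Normalized to 50 nM 1-alpha,25-dihydroxyvitamin D3 (100%) and DMSO; Hill fit gives EC50, efficacy.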

[8] = qHTS assay for small molecule agonists of retinoid X receptor alpha signaling (AID 588544; calls by dose curve;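 as to activation: 0% = DMSO basal wells and 100% = reference agonist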); conditions: HEK293T RXRa-UAS-bla, beta-lactamase reporter, 18 h; 530 nm emission
[9] = target: Retinoic acid receptor RXR-alpha (Homo sapiens) (UniProt P19793); assay: as above
Sequence of Retinoic acid receptor RXR-alpha (Homo sapiens) (P19793 whole entry, looked up): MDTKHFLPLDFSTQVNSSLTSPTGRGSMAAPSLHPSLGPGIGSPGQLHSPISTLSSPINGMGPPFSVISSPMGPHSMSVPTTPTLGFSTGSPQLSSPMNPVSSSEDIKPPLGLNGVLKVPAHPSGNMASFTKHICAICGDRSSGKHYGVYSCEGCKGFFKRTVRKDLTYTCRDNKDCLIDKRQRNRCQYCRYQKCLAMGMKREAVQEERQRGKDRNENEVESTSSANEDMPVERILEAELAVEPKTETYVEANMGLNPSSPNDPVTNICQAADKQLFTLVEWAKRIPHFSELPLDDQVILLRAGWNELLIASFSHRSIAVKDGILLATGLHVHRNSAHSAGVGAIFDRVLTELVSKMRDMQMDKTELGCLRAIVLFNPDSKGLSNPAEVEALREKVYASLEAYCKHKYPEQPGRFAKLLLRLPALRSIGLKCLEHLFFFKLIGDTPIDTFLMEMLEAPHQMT

[10] = target: Thyroid hormone receptor beta (Homo sapiens) (UniProt P10828); assay: qHTS assay for small molecule agonists of thyroid hormone receptor beta signaling (AID 588545; calls by dose curve)
Sequence of Thyroid hormone receptor beta (Homo sapiens) (P10828 whole entry, looked up): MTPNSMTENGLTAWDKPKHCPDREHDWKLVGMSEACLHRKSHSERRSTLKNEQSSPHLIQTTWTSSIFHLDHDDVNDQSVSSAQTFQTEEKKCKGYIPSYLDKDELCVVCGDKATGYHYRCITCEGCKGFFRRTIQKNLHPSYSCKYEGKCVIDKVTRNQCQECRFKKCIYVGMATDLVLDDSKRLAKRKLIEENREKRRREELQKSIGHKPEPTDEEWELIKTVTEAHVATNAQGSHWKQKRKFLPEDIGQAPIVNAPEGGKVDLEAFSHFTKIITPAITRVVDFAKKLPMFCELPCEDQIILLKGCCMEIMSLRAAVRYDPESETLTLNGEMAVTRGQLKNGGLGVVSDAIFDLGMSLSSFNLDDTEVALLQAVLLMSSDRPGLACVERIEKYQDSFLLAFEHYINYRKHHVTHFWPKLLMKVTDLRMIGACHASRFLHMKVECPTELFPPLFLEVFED
How it was run: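 Cells (2500/well) were seeded, incubated 4 hrs at 37 C, dosed with a compound series, incubated 18 hrs, loaded with CCF4 dye for 2 hrs at RT, then read for fluorescence. Data were scaled between DMSO (0%) and 10 nM T3 (100%).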

[11] = qHTS assay for small molecule antagonists of retinoid X receptor alpha signaling (AID 588546; active = well fitted inhibition curve with a large enough effect in the signal ratio, with a control signal flat, not every such curve was filed as active; the % refers to the signal ratio;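 also: cells stimulated with 9-cis-retinoic acid as agonist; % is scaled to controls: 0 for no effect and ±100 for the full control effect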); conditions: HEK293T RXRa-UAS-bla, beta-lactamase ratio, antagonist mode; measured here: W530 green channel, cytotoxicity proxy
How it was run: (§2)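 Beta-lactamase reporter inhibition, read as CCF4 fluorescence ratio (ex 405, em 460/530 nm) after 2 h at RT. HEK293T UAS-bla cells, 2500/well, were stimulated with 9-cis-RA at 500 or 100 nM final alongside test compound for 18 h at 37 C.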

[12] = target: Retinoic acid receptor RXR-alpha (Homo sapiens) (UniProt P19793); assay: as above; conditions: HEK293T RXRa-UAS-bla, beta-lactamase ratio, antagonist mode
How it was run: as §2

[13] = target: Thyroid hormone receptor beta (Homo sapiens) (UniProt P10828); assay: qHTS assay for small molecule antagonists of thyroid hormone receptor beta signaling (AID 588547; active = well fitted inhibition curve with a large enough effect in the signal ratio, with a control signal flat, not every such curve was filed as active; the % refers to the signal ratio); conditions: TR-UAS-bla HEK293, beta-lactamase ratio, antagonist mode, 18 h
How it was run: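 Inhibition of T3-driven (0.4nM final) beta-lactamase reporter activity was measured over 0.59 nM to 92 uM compound after 18 h at 37 C. The cells were GripTite HEK293 TR-UAS-bla in charcoal/dextran-stripped serum, with CCF4 ratio read-out and IC50 from Hill fits.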

[14] = qHTS assay for small molecule agonists of the antioxidant response element (ARE) signaling pathway (AID 651741; active = well fitted activation curve with a large enough effect in the signal ratio; the % refers to the signal ratio; also: % of control where 0% means no effect)
How it was run: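 Agonist activity is measured as ARE-driven beta-lactamase expression in a stable HepG2 reporter line, using 16 h compound treatment at 37 C and a FRET substrate fluorescence readout after 2 h.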

[15] = qHTS assay for small molecule activators of the p53 signaling pathway (AID 651743; active = well fitted activation curve with a large enough effect in the signal ratio, not every such curve was filed as active; the % refers to the signal ratio; also: series mostly up to about 92 µM; % of control where 0% means no effect); conditions: HCT-116 p53RE-bla, beta-lactamase FRET ratio, 16 h; stronger effect = higher value
How it was run: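 A beta-lactamase reporter under p53 response element control, stably carried by HCT-116 cells, reported pathway activation. Test compounds were applied for 16 hours at 37 C, and fluorescence was measured 2 hours after adding the B/G FRET substrate.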

[16] = qHTS assay for small molecule activators of the nuclear factor-kappa B (NF-kB) signaling pathway (AID 651749; active = well fitted activation curve with a large enough effect in the signal ratio; the % refers to the signal ratio; also: series mostly up to about 77 µM; % of control where 0% means no effect); conditions: NF-kB-bla ME-180 cells, beta-lactamase FRET ratio, 16 h; stronger effect = higher value
How it was run: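 FRET-based beta-lactamase detection in ME-180 cells reports NF-kB response-element-driven transcription following overnight (16 hr) compound treatment.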

[17] = qHTS assay for environmental chemicals that activate the Aryl hydrocarbon Receptor (AhR) signaling pathway (AID 651777); conditions: 1A2-DRE human hepatoma cells, luciferase, 24 h; stronger effect = higher value; also: % of control where 0% means no effect; nearly all actives have a fitted effect of over 15% in size
How it was run: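 Induction of CYP1A2 transcription through AhR is detected by luciferase in 1A2-DRE hepatoma cells. Compounds or DMSO act for 24 hr at 37 C before a 30 min One-Glo step at room temperature.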

[18] = target: Peroxisome proliferator-activated receptor alpha (Homo sapiens) (UniProt Q07869); assay: qHTS assay for small molecule agonists of the peroxisome proliferator-activated receptor alpha (PPARalpha) signaling pathway (AID 651778); conditions: PathHunter PPARalpha complementation, chemiluminescence, 6 h; stronger effect = higher value; also: % of control where 0% means no effect
Sequence of Peroxisome proliferator-activated receptor alpha (Homo sapiens) (Q07869 whole entry, looked up): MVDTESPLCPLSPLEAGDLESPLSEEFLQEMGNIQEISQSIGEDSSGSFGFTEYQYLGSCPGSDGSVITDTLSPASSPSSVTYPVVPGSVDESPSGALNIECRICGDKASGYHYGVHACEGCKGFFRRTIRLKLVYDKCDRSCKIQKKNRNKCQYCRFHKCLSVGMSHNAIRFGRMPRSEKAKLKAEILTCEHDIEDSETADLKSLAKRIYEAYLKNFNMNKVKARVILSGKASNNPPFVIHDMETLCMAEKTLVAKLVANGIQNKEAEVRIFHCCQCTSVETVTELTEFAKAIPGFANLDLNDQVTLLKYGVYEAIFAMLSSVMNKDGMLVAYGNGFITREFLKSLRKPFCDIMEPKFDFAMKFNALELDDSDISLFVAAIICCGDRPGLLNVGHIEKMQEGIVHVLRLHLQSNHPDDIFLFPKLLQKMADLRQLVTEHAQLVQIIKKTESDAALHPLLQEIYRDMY
How it was run: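 Chemiluminescence from complemented enzyme reported PPARalpha activation in cells after 6 hr of compound treatment at 37 C. The detection reagent was incubated for 60 min at room temperature, and compounds were scored as agonists.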

[19] = qHTS assay for small molecule agonists of the antioxidant response element (ARE) signaling pathway measured by Nrf2-dependant transcriptional activity (AID 720636; active = well fitted curve in the direction sought with a large enough effect in the repeat runs; an effect the other way counts as inactive or inconclusive;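 also: HepG2 cells with an ARE-driven luciferase reporter; % of control where 0% means no effect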)
How it was run: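 We exposed ARE-luc HepG2 cells, seeded in assay medium with 1% dialyzed FBS and allowed 6 hr to adhere, to test compounds overnight (16 hr, 37 C) before measuring luciferase with ONE-Glo.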

[20] = qHTS assay for cell viability of HEK293 cells (AID 743288); conditions: ATP luminescence (CellTiter-Glo), 18 h; max response: stronger effect = lower value; also: potency is read from the fitted curve at half-maximal effect; nearly all actives have a fitted effect of over 50% in size
How it was run: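 Steps: plate 2,000 parental HEK293 cells per well; incubate ≥5 h, 37 C; add compounds in DMSO; incubate 18 h, 37 C; add CellTiter-Glo; wait 30 min at room temperature; read luminescence.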

[21] = qHTS assay for cell viability of the p53RE-bla HCT-116 cell line (AID 743292); also: potency is read from the fitted curve at half-maximal effect; nearly all actives have a fitted effect of over 55% in size
How it was run: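 In this qHTS counter-screen, metabolically competent p53RE-bla HCT-116 cells were counted via their ATP content. Compounds were applied for 16 h at 37 C and luciferase-coupled luminescence was measured.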

Furin (Homo sapiens) = Furin (Homo sapiens) (UniProt P09958); assay: Furin counterscreen qHTS for Zika virus inhibitors (AID 1347149); also: nearly all actives have a fitted effect of over 70% in size; also: potency is read from the fitted curve at half-maximal effect
Sequence of Furin (Homo sapiens) (P09958 whole entry, looked up): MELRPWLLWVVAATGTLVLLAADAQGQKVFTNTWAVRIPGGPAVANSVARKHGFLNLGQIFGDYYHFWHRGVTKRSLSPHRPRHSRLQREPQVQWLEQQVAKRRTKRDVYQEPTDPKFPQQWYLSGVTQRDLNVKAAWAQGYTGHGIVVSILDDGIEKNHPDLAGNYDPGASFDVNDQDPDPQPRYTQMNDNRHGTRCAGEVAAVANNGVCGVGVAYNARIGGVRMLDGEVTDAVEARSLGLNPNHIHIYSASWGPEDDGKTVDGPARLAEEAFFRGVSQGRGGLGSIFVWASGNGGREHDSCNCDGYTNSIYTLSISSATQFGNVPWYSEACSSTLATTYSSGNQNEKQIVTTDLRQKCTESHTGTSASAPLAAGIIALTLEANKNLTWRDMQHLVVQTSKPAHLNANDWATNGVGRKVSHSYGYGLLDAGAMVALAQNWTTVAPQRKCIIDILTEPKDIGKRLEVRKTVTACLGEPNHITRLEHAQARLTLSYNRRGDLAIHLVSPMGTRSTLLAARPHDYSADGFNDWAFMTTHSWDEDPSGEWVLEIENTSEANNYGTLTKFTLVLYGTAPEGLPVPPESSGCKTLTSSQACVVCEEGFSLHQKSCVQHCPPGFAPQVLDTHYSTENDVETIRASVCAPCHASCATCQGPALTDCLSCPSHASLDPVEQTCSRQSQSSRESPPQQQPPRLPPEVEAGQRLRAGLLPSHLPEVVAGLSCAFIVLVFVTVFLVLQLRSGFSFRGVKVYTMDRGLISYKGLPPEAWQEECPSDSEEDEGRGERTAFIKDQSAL
How it was run: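 Counterscreen measures cleavage of 2 microM BOC-RVRR-AMC, below its ~15 microM Km, by 5 nM full-length human furin at pH 7.0 after a 15-min compound preincubation. Inhibition derives from the 15-min fluorescence increase at 37C.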

[22] = Confirmatory screen GU Rhodamine qHTS for Zika virus inhibitors qHTS (AID 1347157); also: nearly all actives have a fitted effect of over 70% in size; also: potency is read from the fitted curve at half-maximal effect
How it was run: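 A qHTS format was used, with compound concentrations ranging up to 114 microM. Each compound was preincubated with 25 nM NS2B-NS3 protease, and the substrate was then added at 1.5 microM. Curves were fitted with a 4-parameter Hill model.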

[23] = ZIKV-mCherry secondary qHTS for Zika virus inhibitors (AID 1347158); also: top concentration of the series differs between compounds
How it was run: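 This orthogonal imaging screen measured ZIKV-mCherry infection of Vero cells exposed to compound, MOI 1, 48-72 h. Percent infection came from segmented nuclei scored mCherry-positive above 3 SD of negative controls.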

[24] = Confirmatory screen NINDS Rhodamine qHTS for Zika virus inhibitors (AID 1347161); also: nearly all actives have a fitted effect of over 60% in size; also: potency is read from the fitted curve at half-maximal effect
How it was run: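 qHTS dose-response: 25 nM linked protease, pH 8.0 Tris/Tween buffer, cpd titration, 15 min RT preinc, 1.5 microM Rhod110 peptide, 15 min reaction (~15% conversion), Ex480/Em540; 4-parameter Hill fit.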

[25] = test system: Zika virus NS2B-NS3 protease (linked); assay: 384 well plate NINDS AMC confirmatory qHTS for Zika virus inhibitors (AID 1347163); also: potency is read from the fitted curve at half-maximal effect; nearly all actives have a fitted effect of over 50% in size
How it was run: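 Enzyme (5, 30 or 60 nM final) first met test compounds for ~15 min. The AMC-tagged peptide Ac-VKTGKR-AMC followed at 30 microM. Fluorescence was then recorded at 25 min and scaled against no-enzyme and no-inhibitor wells.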

[26] = test system: Zika virus NS2B-NS3 protease (linked construct); assay: 384 well plate NINDS Rhodamine confirmatory qHTS for Zika virus inhibitors (AID 1347164);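 also: fluorescence from protease cleavage of Ac-LKRR-rhodamine 110 substrate; potency is read from the fitted curve at half-maximal effect; nearly all actives have a fitted effect of over 65% in size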
How it was run: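 Linked NS2B-NS3 protease (final 5, 30 or 60 nM) preincubated ~15 minutes with compounds, then 10 microM Ac-LKRR-Rhodamine 110 added. Fluorescence (485/538 nm) read after 25 minutes at room temperature, normalized to no-enzyme and no-inhibitor controls.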

[27] = target: Nuclear receptor subfamily 1 group I member 2 (Rattus norvegicus) (UniProt Q9R1A7); assay: qHTS assay for small molecule activators of the rat pregnane X receptor (rPXR) signaling pathway (AID 651751; call rule not given here; also: 0% is about no effect); conditions: rPXR reporter cells, luciferase (One-Glo), 24 h
Sequence of Nuclear receptor subfamily 1 group I member 2 (Rattus norvegicus) (Q9R1A7 whole entry, looked up): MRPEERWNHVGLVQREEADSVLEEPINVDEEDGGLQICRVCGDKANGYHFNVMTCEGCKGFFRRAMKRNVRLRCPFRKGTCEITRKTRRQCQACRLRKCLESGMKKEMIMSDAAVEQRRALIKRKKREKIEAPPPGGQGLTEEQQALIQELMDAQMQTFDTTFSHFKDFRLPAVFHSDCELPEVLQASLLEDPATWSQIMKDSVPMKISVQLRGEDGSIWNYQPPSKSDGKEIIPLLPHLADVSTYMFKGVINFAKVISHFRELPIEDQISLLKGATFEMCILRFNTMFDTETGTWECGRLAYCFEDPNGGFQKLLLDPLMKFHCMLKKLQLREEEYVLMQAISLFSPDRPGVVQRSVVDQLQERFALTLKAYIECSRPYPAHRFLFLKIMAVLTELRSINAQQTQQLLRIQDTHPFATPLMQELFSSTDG

[28] = qHTS assay for small molecule activators of the human pregnane X receptor (PXR) signaling pathway (AID 720659; call rule not given here; also: 0% is about no effect)

## CCN(Cc1cccc(S(=O)(=O)O)c1)c1ccc(C(=C2C=CC(=[N+](CC)Cc3cccc(S(=O)(=O)O)c3)C=C2)c2ccccc2S(=O)(=O)[O-])cc1
[1]
  Potency: inactive
[2]
  outcome: inactive
[3]
  outcome: inactive
[4]
  max response: -15.8%
[5]
  outcome: inactive
[6]
  Potency: inactive
[7]
  outcome: inactive
[8]
  max response: -7.12%
[9]
  outcome: inactive
[10]
  outcome: inactive
[11]
  max response: -12.5%
[12]
  max response: 8.56% (inactive)
[13]
  activity change % (negative = inhibition): -4.53% (inactive)
[14]
  Potency: inactive
[15]
  activation: 1.38% (inactive)
[16]
  activation: 1.84% (inactive)
[17]
  activation: -6.97% (inactive)
[18]
  max response: -9.68% (inactive)
[19]
  outcome: inactive
[20]
  Potency: 35.5 µM (active)
[21]
  Potency: 31.6 µM (active)
Furin (Homo sapiens)
  Potency: inactive
[22]
  Potency: 3.55 µM (active)
[23]
  Potency: inactive
[24]
  Potency: 3.55 µM (active)
[25]
  Potency: 200 µM (active)
[26]
  Potency: 14.1 µM (active)
[27]
  max response: -11% (inactive)
[28]
  outcome: inactive

## Cc1ccc(C(=O)Nc2ccc(C(=O)OCc3cc(=O)n4c5c(sc4n3)CCCC5)cc2)cc1
Furin (Homo sapiens)
  Potency: 41.8 µM (active)
[22]
  Potency: inactive

## Cc1ccc2nc(NS(=O)(=O)c3ccc(Cl)cc3)c(Nc3ccc(C(=O)O)cc3)nc2c1
Furin (Homo sapiens)
  Potency: inactive
[22]
  Potency: 3.55 µM (active)
[24]
  Potency: 3.16 µM (active)
[25]
  Potency: 141 µM (active)
[26]
  Potency: 12.6 µM (active)

## O=C(CNc1nnc(-c2ccc([S+](=O)([O-])N3CCCC3)cc2)n1-c1ccccc1)Nc1ccc(C(=O)O)cc1
Furin (Homo sapiens)
  Potency: inactive
[22]
  Potency: inactive
[24]
  Potency: inactive
